Reference: PubChem BioAssay (NCI)
About 83,000 compounds went through this panel and 20% of them were active in at least one assay; those are over-represented in the sample as a whole.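 Plates (96-well) were seeded with cells, treated with compound at one concentration, and incubated for 48 hours before percent growth was determined.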 Values without a mark were called inactive. Calls of active or inactive are those of the source. How the source made its calls: active means growth percent below 10; inactive means the rest.

Key:
Assay in all cases: NCI-60 one-dose screen, 48 h (100 = growth as untreated, 0 = no growth, -100 = all killed)
Conditions in all cases: 10 µM unless noted
[1] = system: SK-MEL-2 melanoma
[2] = system: EKVX NSCLC
[3] = system: SN12C renal
[4] = system: UO-31 renal
[5] = system: TK-10 renal
[6] = system: ACHN renal
[7] = system: CAKI-1 renal
[8] = system: A498 renal
[9] = system: CCRF-CEM leukemia
[10] = system: MOLT-4 leukemia

SMILES	growth [1]	growth [2]	growth [3]	growth [4]	growth [5]	growth [6]	growth [7]	growth [8]	growth [9]	growth [10]
Oc1ccc(Nc2ccc3ccccc3c2)cc1	62.4%	79%	64.8%	10.6%	45.3%	18.5%	8.98% (active)	94.1%	49%	46.8%
Clc1ccc(-n2ncc3c(NCCCN4CCOCC4)ncnc32)cc1	108%	92.9%	99.1%	79.6%	107%	96.4%	107%	104%	94.4%	97.7%
CC(C)=C1C=C2CC[C@@H]3[C@](C)(CCC[C@@]3(C)C(=O)O)[C@H]2CC1	109%	93.4%	106%	88.9%	93.2%	104%	99.6%	109%	106%	96.6%
Cc1ccccc1N=C(N)Nc1ccccc1C (tested in a mixture with another compound)	85.7%	85.3%	82.8%	71.1%	67.8%	77.9%	52.9%	96.8%	9.64% (active)	37.1%
CN1CCC(CN2c3ccccc3Sc3ccccc32)C1 (stereo unspecified)	114%	107%	97.1%	60.2%	92%	86.1%	79.4%	109%	72.7%	79.1%
C/C(=N\NC(=S)N1CC2CCC(CC2)C1)c1ccccn1	13.7%	-6.66% (active)	4.27% (active)	-8.11% (active)	21.6%	15.1%	0.118% (active)	-12.4% (active)	3.63% (active)	3.87% (active)
O=C(Cc1ccccc1)C(F)(F)F	107%	99.1%	103%	93.7%	103%	106%	89.8%	102%	98.4%	82.7%
CCOC(=O)/C(=C\c1ccc2ccccc2c1)P(=O)(OCC)OCC	54.7%	71%	17%	12.4%	61.4%	14%	45.5%	55.3%	-36.6% (active)	-25.1% (active)
OC(c1cc2ccc(C(F)(F)F)cc2c2cc(C(F)(F)F)ccc12)C1CCCCN1 (stereo unspecified)	-83.1% (active)	-96.7% (active)	-90.8% (active)	-95.8% (active)	-89.5% (active)	-94.1% (active)	-93.8% (active)	-65.6% (active)	-68% (active)	-73.4% (active)
CC(=O)C1Cc2ccccc2C1=O (stereo unspecified)	124%	80.6%	98%	79.5%	142%	97.6%	82.6%	110%	125%	115%
OC(CSc1ccccc1)CN1CCN(c2ccc(Cl)cc2)CC1 (stereo unspecified)	98.5%	95.2%	94.4%	84.8%	101%	97.9%	88.1%	82.1%	86%	83%
Oc1cc(Cl)ccc1Cc1ccc(Cl)cc1O	66.1%	51.2%	36.2%	46.4%	95.6%	49.4%	92.9%	126%	45.7%	43.5%
O=C(O)c1ccc2c(c1)C(=O)c1ccccc1C2=O	105%	102%	94.6%	87%	105%	103%	96.4%	71.8%	108%	94.4%
O=C1C=CC(O)=CC1=P(c1ccccc1)(c1ccccc1)c1ccccc1	82.6%	93.8%	89.4%	71.8%	96.3%	99.2%	86.2%	58.6%	86.9%	101%
CCc1oc2ccccc2c1C(=O)c1cc(Br)c(O)c(Br)c1	59.6%	73.6%	78.4%	84.3%	125%	84.2%	63.6%	67.2%	41.8%	83.9%
O=C(/C=C/C(Cl)(Cl)Cl)Nc1ccc(Cl)cc1	84.6%	94.2%	101%	-78% (active)	129%	104%	101%	101%	73.2%	84.2%
CCCOC(=O)c1nc(N(CC2CCCCC2)C(=O)NC)sc1/N=C/c1ccccc1	-0.0368% (active)	9.94% (active)	15%	23.9%	52.5%	17.4%	31.7%	63.5%	2.45% (active)	3.07% (active)
CCOC(=O)c1c(C)[nH]c2ccc(O)cc12	97.9%	98.3%	98.9%	72.3%	128%	110%	97.8%	111%	77.5%	105%
O=[N+]([O-])C=C(c1ccccc1)c1ccccc1	95.5%	71%	81.1%	60.9%	84.8%	85.4%	57.1%	124%	68.6%	70.9%
CCN(CC)CCNc1ccc([N+](=O)[O-])c2sc3ccccc3c(=O)c12	21.6%	23.1%	28.5%	-10% (active)	63.7%	6.41% (active)	-0.017% (active)	43.7%	38%	12.1%
O=C(NNc1ccccc1)OCc1ccccc1	86.1%	91%	84.9%	56.8%	90%	50.2%	28.3%	86.1%	22%	26.9%
Cc1oc2c(C)c3oc(=O)cc(C)c3cc2c1CCl	109%	68.4%	67.8%	47.6%	86.1%	78.3%	51.8%	61.8%	47.6%	63.6%
c1ccc(-c2cccc(-c3ccccn3)n2)nc1	16.6%	15.8%	10.5%	9.63% (active)	32.9%	14%	–	44.2%	5.02% (active)	3.3% (active)
O=[N+]([O-])CC(O)c1ccccc1 (stereo unspecified)	120%	113%	101%	96.8%	111%	102%	95.9%	–	104%	98.6%
[Cl-].[Rh+3].c1ccc(-c2ccnc3c2ccc2c(-c4ccccc4)ccnc23)cc1.c1ccc(-c2ccnc3c2ccc2c(-c4ccccc4)ccnc23)cc1.c1ccc(-c2ccnc3c2ccc2c(-c4ccccc4)ccnc23)cc1	95.9%	81.1%	85.8%	51.4%	107%	93.6%	86.1%	–	76.2%	104%
COC1CC(C)C(OC)c2cc(O)cc(c2O)NC(=O)/C(C)=C/C=C\C(C)C(OC(N)=O)/C(C)=C\C(C)C1OC (stereo unspecified)	39.4%	41%	30.3%	-70.9% (active)	68%	28.5%	54.2%	–	-30.7% (active)	-23.4% (active)
O=C(Nc1ccc(Cl)c(Cl)c1)OCc1ccco1	28.9%	56.9%	48.8%	36.1%	58.2%	32.5%	25.4%	71.5%	39.3%	34.1%
